Sm TGR block – blocks Schistosoma mansoni thioredoxin glutathione reductase; Q962Y6; 360,000 tested, 3% active; Potency, µM (highest dose often 114 µM), without a hit: top-dose activity change, negative = inhibition, usual class: inhibitors; purified TGR, DTNB reduction, TNB absorbance 405 nm; AID 485364; also: potency is read from the fitted curve at half-maximal effect; % is scaled to controls: 0 for no effect and ±100 for the full control effect; nearly all actives have a fitted effect of over 60% in size
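TGR 20 nM + NADPH 100 uM (dispensed conc.), cpd preinc 15 min RT; start with NADPH (500 uM addition) then DTNB (15 mM addition). Kinetic TNB absorbance, 405 nm filter. Four-parameter Hill fit across titration.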
NS1 function inh – inhibitors of influenza NS1 protein function; 270,000 tested, 0.4% active; Potency, µM (series often up to 46.1 µM), for inactives: at the highest dose activity, positive = more growth; calls by dose curve; also: potency is read from the fitted curve at half-maximal effect; actives are rising curves; nearly all actives have a fitted effect of over 50% in size
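OD600 was taken as the measure of yeast growth restored by compound in an NS1-expressing S. cerevisiae strain. Cells had been washed out of glucose medium and diluted 1:100 into galactose -URA medium, pH 6.0.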
Pf growth 96h – inhibits malaria parasite growth, 96 h; P. falciparum luciferase reporter growth, 96 h; Potency, µM (doses to about 28.7 µM), inactives show at the top dose activity change, negative = inhibition, usual class: inhibitors; 320,000 tested, 6.9% active; also: potency is read from the fitted curve at half-maximal effect; % is scaled to controls: 0 for no effect and ±100 for the full control effect
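Infected RBCs, 2% Hct / 0.05% parasitemia final; luciferase-reporter P. falciparum; cpd 96 h, 37 C, 5% CO2; luciferase detection reagent; luminescence.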
Pf growth 48h – inhibits P. falciparum growth in the first generation, 48 h; P. falciparum luciferase growth in erythrocytes, 48 h; Potency, µM (titrated, usually from 28.7 µM), for inactives: at the top dose activity change, negative = inhibition, actives largely listed as inhibitors; 310,000 tested, 5.9% active; AID 504832; also: potency is read from the fitted curve at half-maximal effect; % is scaled to controls: 0 for no effect and ±100 for the full control effect
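Luciferase-expressing P. falciparum in infected erythrocytes (2% hematocrit, 0.1% parasitemia final) in RPMI 1640/0.5% Albumax were exposed to compound for 48 hours at 37 C, 5% CO2; growth read as luminescence.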
Shiga toxin inh – blocks Shiga toxin action in Vero cells; Vero cells, Shiga toxin protein synthesis inhibition reporter; inhibition, % at 38.7 µM; 290,000 tested, 9.2% active; in the data active = inhibition mostly above about 28%, no sharp cut-off; inactive = mostly below about 43%; also: 0% is about no effect
Cycloheximide cs – counter-screen for Shiga toxin inhibitors: cycloheximide protein synthesis inhibition; cell reporter, cycloheximide protein synthesis inhibition counterscreen; max response, %; 300,000 tested, 12% active; AID 2314; in the data active = max response mostly above about 13%, no sharp cut-off; inactive = mostly below about 14%; also: read at 38.3 µM for the half of the compounds with a filed dose; 0% is about no effect
The depositor's hits bear a star; ? = inconclusive; . = no result shown. Hits are enriched below; roughly 21% of the tested compounds scored in any of these assays. Unless noted, calls follow the shape of the dose curve; as a rule, active = well fitted curve in the direction sought with a large enough effect; inconclusive = small, poorly fitted or top-dose-only effect, or another doubt; inactive = no such curve, though single readings can be large; an effect the other way counts as inactive or inconclusive.

SMILES	Sm TGR block	NS1 function inh	Pf growth 96h	Pf growth 48h	Shiga toxin inh	Cycloheximide cs
Cc1cc(N/N=C/c2ccc(O)cc2)c2cccc(C)c2n1	-21%	-3%	9.3µM*	0.37µM*	14	5
Brc1ccc(N=NNc2ccccc2)cc1	-23%	0%	34%	69%	92*	35*
Brc1ccc(-c2ccccc2)cc1	0%	.	?	39%	.	.
COC(=O)C1=C(c2ccc(OC)c(OC)c2)C[C@@H]2CC[C@H]1N2C(=O)N1CCC(C)CC1	4%	.	?	31%	.	.
C/C(N)=C(/C#N)C(=O)COC(=O)COc1ccc(Cl)cc1C	-1%	4%	38%	.	-15	-1
O=C(CC1N=C2c3ccccc3N=C(SCC(=O)Nc3ccccc3F)N2C1=O)NCc1ccc2c(c1)OCO2 (centres undefined)	0%	.	.	.	.	.
COc1cc([C@@H]2c3cc4c(cc3[C@@H](NC3CCN(Cc5ccccc5)CC3)[C@H]3COC(=O)[C@H]23)OCO4)cc(OC)c1O	-28%	-13%	0.17µM*	0.74µM*	9	-4
CCOc1cc(/C=N/NC(=O)c2ccc(CN3CCOCC3)cc2)ccc1OC	.	2%	23%	-3%	-10	2
Cc1ccc(C(=O)/C=C\NCc2ccccc2)cc1	-2%	-39%	43%	21%	86*	75*
O=C(C1=C[C@H](c2ccc(C(F)(F)F)cc2)C[C@H](OCCCCO)O1)N1CCN(Cc2ccccc2)CC1	35µM*	-2%	?	?	-11	-1
CCc1cccc(C)c1NC(=O)CO/N=C(\C)c1cc2ccccc2o1	7%	7%	?	?	19	-2
CC(C)(C)OC(=O)CNC(=O)c1nc[nH]c1C(=O)NCc1ccccc1	0%	5%	51%	16%	-4	0
CP(=O)(Nc1ccc(Cl)cc1)c1nc2c(s1)CCCC2 (centres undefined)	22µM*	0%	31%	72%	1	8
Cc1ccc(S(=O)(=O)CC2CSc3nc4ccccc4n32)cc1 (centres undefined)	-8%	-2%	-8%	-8%	8	-5
CCCCOc1ccc(C(=O)Nc2ccc(N3CCN(C(C)=O)CC3)cc2)cc1	10%	-26%	53%	.	-22	-5
CCCCN(C(=O)c1c(C)noc1C)c1c(N)n(CCC)c(=O)[nH]c1=O	-15%	.	-17%	-14%	.	.
CN1CCN(c2ccc(NC(=O)c3cccc(OCc4ccccc4)c3)cc2)CC1	0%	-13%	.	10µM*	60*	23*
COc1ccc2oc(-c3ccc(C)c(NC(=O)CSc4ccc(Cl)cc4)c3)nc2c1	5%	-11%	92%	40%	65*	25*
CCC1Nc2ncnc(N3CCN(c4ccccc4)CC3)c2N(Cc2ccc(C)cc2)C1=O (centres undefined)	-32%	.	12µM*	?	.	.
COC(=O)C1=NN(c2ccccc2)C2(S1)S/C(=C\c1ccccc1)C(=O)N2c1ccccc1 (centres undefined)	-3%	2%	.	13µM*	-18	-3
O=P(Nc1c(Cl)cccc1Cl)(c1ccccc1)c1nc2c(s1)CCCC2 (centres undefined)	-15%	-9%	33%	5%	-15	-3
CN1CCN(C(=O)C2=C[C@@H](c3ccccc3)C[C@@H](OCc3ccc(CO)cc3)O2)CC1	40µM*	4%	-1%	-22%	5	0
O=C(NCCCn1ccnc1)C1CCN(S(=O)(=O)c2ccc(F)cc2)CC1	-3%	2%	2%	4%	-9	-10
O=C(CSc1nc2c(c(=O)[nH]1)CCC2)Nc1ccccc1C(F)(F)F	-8%	.	.	.	.	.
O=C(NCC1(N2CCCCC2)CCCCC1)C1CC(=O)N(c2ccc3c(c2)OCCO3)C1 (centres undefined)	0%	.	40%	34%	13	6
SMILES	Sm TGR block	NS1 function inh	Pf growth 96h	Pf growth 48h	Shiga toxin inh	Cycloheximide cs
CC1Nc2ncnc(N3CCN(c4ccccc4)CC3)c2N(Cc2ccc(Br)cc2)C1=O (centres undefined)	-19%	.	?	13µM*	.	.
CCCc1ccc2oc(C(=O)N(C)CCn3ccnc3C)c(C)c2c1	5%	24%	65%	-1%	20*	13*
NS(=O)(=O)c1ccc(CCNC(=O)C2CCN(S(=O)(=O)c3ccc(Br)s3)CC2)cc1	-15%	.	2%	-7%	28	-1
O=[N+]([O-])c1ccc(CSc2nc3ccccc3o2)cc1	-28%	6%	?	106%	121*	36*
CCc1nnc(SCC(=O)Nc2nc(C)c(C(=O)N(C)C)s2)n1CC	0%	-16%	?	18%	-24	-6
COc1ccc(-n2nnnc2SC(C)C(=O)NC2CCCC2)cc1 (centres undefined)	-8%	.	-42%	-27%	.	.
C[C@H](NC(=O)c1nc[nH]c1C(=O)NCc1ccc(CNC(=O)OC(C)(C)C)cc1)C(=O)OC(C)(C)C	4%	0%	1.3µM*	?	9	12
CCn1c(CNC(=O)C23CC4CC(CC(C4)C2)C3)nnc1SCC(=O)Nc1ccc(C)cc1	9%	.	.	.	.	.
Cn1c(=O)n(CCCOc2ccc(Cl)cc2)c2ccccc21	-3%	-11%	176%	-8%	4	19*
C=CCn1cccc(C(=O)Nc2cc(OC)c(OC)c(OC)c2)c1=O	-12%	.	?	?	-3	2
Oc1ccc(-[n+]2c(-c3ccccc3)cc(-c3ccccc3)cc2-c2ccccc2)cc1	-2%	.	0.13µM*	0.37µM*	.	.
C[n+]1c(-c2ccccc2)cc(-c2ccc(O)cc2)cc1-c1ccccc1	-16%	.	2.1µM*	?	-3	-2
c1ccc(-c2nc3ccccc3nc2-c2ccccn2)nc1	-10%	6%	3%	12%	12	-1
COc1cc(COc2ccc3c(C)c(Cc4ccccc4)c(=O)oc3c2)cc(OC)c1OC	16%	6%	?	8.3µM*	-27	-2
Cc1cc(C)cc(N2CCn3c2nc2c3c(=O)n(C/C=C/c3ccccc3)c(=O)n2C)c1	2%	.	.	.	.	.
OCCC1CN(Cc2ccc3c(c2)CCO3)CCN1Cc1ccc(F)cc1 (centres undefined)	0%	-2%	?	11%	-13	5
N#C[C@H]1[C@H](c2ccccc2)[C@](C#N)(C(=O)c2ccccc2)[C@@H]2C=Cc3ccccc3N21	?	32%	-13%	?	55	42*
CCCN(CCC)CCNC(=O)c1cc2c(-c3ccccc3F)nn(C)c2s1	-9%	-4%	1%	3.3µM*	-8	-4
O=C(CSc1ccc(Cl)cc1)Nc1cc(-c2nc3ncccc3o2)ccc1Cl	1%	1%	4.7µM*	?	13	3
O=C(N/N=C/C1=C(N2CCOCC2)C(=C\c2ccccc2)/CC1)Nc1ccccc1	-6%	5%	42%	3%	-4	-2
CN1CCCN(C(=O)COc2ccc(Br)cc2)CC1	-7%	5%	-12%	?	14	13
CCC1C/C(=C\c2cc(OC)c(OC)cc2OC)C(=O)/C(=C/c2cc(OC)c(OC)cc2OC)C1 (centres undefined)	-21%	22%	?	5.2µM*	-4	3
C[C@@H](NC(=O)c1nc[nH]c1C(=O)NCc1ccc(CNC(=O)OC(C)(C)C)cc1)c1ccccc1	-6%	.	?	12µM*	.	.

Bioassay records as filed in PubChem.
